Composite z-score data for 35 compounds are collected here from PubChem BioAssay.

The structures appear in SMILES notation.

Fibroblast growth factor 2 (Homo sapiens), sequence (P09038 whole entry, looked up): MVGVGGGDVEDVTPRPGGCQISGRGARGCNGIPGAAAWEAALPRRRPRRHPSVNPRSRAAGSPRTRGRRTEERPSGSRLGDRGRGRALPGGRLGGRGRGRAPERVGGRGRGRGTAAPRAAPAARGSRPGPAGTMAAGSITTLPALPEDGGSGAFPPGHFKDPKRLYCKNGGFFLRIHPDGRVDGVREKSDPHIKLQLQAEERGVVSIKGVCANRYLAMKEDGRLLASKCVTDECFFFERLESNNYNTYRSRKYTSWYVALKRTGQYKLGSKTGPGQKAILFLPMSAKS
Follistatin (Homo sapiens), sequence (P19883 whole entry, looked up): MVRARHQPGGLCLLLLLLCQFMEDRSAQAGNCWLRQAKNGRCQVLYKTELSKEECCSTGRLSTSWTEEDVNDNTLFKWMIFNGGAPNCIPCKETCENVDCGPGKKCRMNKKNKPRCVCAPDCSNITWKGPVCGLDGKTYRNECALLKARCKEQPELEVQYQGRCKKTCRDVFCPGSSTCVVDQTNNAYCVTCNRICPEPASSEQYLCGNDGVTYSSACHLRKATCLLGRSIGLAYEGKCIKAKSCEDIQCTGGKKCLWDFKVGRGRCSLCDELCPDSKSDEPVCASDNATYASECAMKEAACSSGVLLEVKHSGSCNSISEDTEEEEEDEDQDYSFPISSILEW

The first assay concerns the target Follistatin (Homo sapiens) (UniProt P19883). The experiment in a line: follistatin binders on small-molecule microarrays, primary screen, biochemical, small-molecule microarray, 635/667 nm fluorescence (AID 1132). Particulars: FST binding, 635 nm fluorescence, higher = more signal.
As to `COC(=O)[C@@H]1N=C(c2ccc(OCCCO)cc2)O[C@@H]1C`, the composite z-score came to 1.17.

Consider `C=C[C@H]1C(C(=O)OCC)=CC[C@@H](c2ccccc2)N1S(=O)(=O)c1ccc(C)cc1`, for which the composite z-score turned out to be 1.2.

Compound `CC(c1ccccc1)C(O)C1C=CC2C(=O)N(C)C(=O)C2N1Nc1ccccc1` (stereo not given) showed a composite z-score of 0.777.

Consider `NC(=O)NCC#Cc1ccc2c(c1)[C@]1(C(=O)N2)[C@H](c2ccccc2OCCO)N2[C@H](c3ccccc3)[C@H](c3ccccc3)OC(=O)[C@H]2[C@@H]1C(=O)NC[C@H](O)c1ccccc1`, for which the composite z-score turned out to be 0.109.

`CCCCC[C@H]1OC[C@@]23C=C(Br)[C@@H](CC12)[C@@]1(CO1)C3=O` (stereo not given in full) came in with a composite z-score of 0.0488.

As to `CCC#CCN(Cc1ccccc1Br)[C@H](/C=C/C1CC1)[C@@H](O)Cc1ccccc1`, the composite z-score is -0.837.

Take `COC(=O)C(CC#Cc1ccc2c(c1)[C@]1(C(=O)N2)[C@H](c2ccc(O)cc2)N2[C@H](c3ccccc3)[C@H](c3ccccc3)OC(=O)[C@H]2[C@@H]1C(=O)NC[C@H](O)c1ccccc1)C(=O)OC`: the composite z-score came to 1.21.

`CCCCC(O)C1C=CC2C(=O)N(C)C(=O)C2N1N(c1ccccc1)c1ccccc1` (stereo not given): the composite z-score was 0.613.

On to `O=C1[C@H]2C=C(I)[C@H](C[C@@H]2OCCOCCO)[C@@]12CO2`, for which the composite z-score amounted to 0.697.

`C=CC[C@]1(C(=O)N2CCCCC2)N=C(c2ccc(OCCCO)cc2)O[C@H]1c1ccccc1CN=[N+]=[N-]` showed a composite z-score of 1.29.

With `COC(=O)[C@@]1(Cc2ccc(OC)cc2)[C@H]2c3cc(C(=O)N4CCCC4)n(CCO)c3C[C@H]2CN1C(=O)c1ccccc1`, the composite z-score came out at 0.113.

For `C=CC[C@]1(C(=O)N2CCOCC2)COC(c2ccc(OCCCO)cc2)=N1`, the composite z-score turned out to be 1.33.

`CN(C)C(=O)[C@]1(CCC(=O)OC(C)(C)C)N=C(c2ccc(OCCCO)cc2)O[C@@H]1c1ccccc1CN=[N+]=[N-]` yielded a composite z-score of 1.25.

On to `CO[C@H]1O[C@H](CO)[C@@H](OC(=O)Nc2ccc3c(c2)OCO3)[C@H](OC(=O)Nc2ccc3c(c2)OCO3)[C@@H]1OC(=O)Nc1ccc2c(c1)OCO2`, for which the composite z-score is 0.997.

`C=C[C@@H](OC)[C@H](OC(=O)Nc1ccc(OC)cc1)c1ccc(O)c(F)c1`: the composite z-score worked out at 1.2.

The compound `COC(=O)c1c(CC[C@@H](CO)NC(=O)N[C@@H](C)Cn2cc(-c3ccccn3)nn2)oc(C(C)=O)c1C(=O)OC` displayed a composite z-score of 1.28.

For `CCCC[C@@H](O)C1=C(COC)C[C@H]2C(=O)N(Cc3ccccc3)C(=O)[C@H]2[C@H]1CO`, the composite z-score came to 0.855.

Take `CCCN1C(=O)[C@]2(Cc3ccccc31)N=C(c1ccc(OCCCO)cc1)O[C@@H]2c1ccccc1`: the composite z-score stood at 1.3.

For the compound `CCOC(=O)C[C@H]1[C@H](OC(=O)c2ccc(C(=O)c3ccccc3)cc2)[C@@H](NC(=O)C2CCCCC2)c2cc(OCCCO)ccc2N1C(=O)c1ccc2ccccc2n1`, the composite z-score was determined as 0.796.

As for `COc1cccc(C)c1NC(=O)O[C@H]1[C@H](OC(=O)Nc2ccc3c(c2)OCO3)[C@@H](OC(=O)Nc2ccc3c(c2)OCO3)[C@@H](OC)O[C@@H]1CO`, the composite z-score is 1.28.

Compound `CC(C)(C)OC(=O)COc1cccc(C(=O)CCN2CCOCC2)c1` yielded a composite z-score of -0.35.

In turn, `CC(C)NC(=O)[C@@]1(C)c2ccccc2C(=O)N(Cc2ccc(OC(F)(F)F)cc2)[C@H]1c1ccc(CO)cc1` gave a composite z-score of -0.333.

As to `COc1cc2c(cc1O)C(c1cccs1)N(Cc1cc3c(cc1Br)OCO3)CC2` (stereo not given), the composite z-score stood at 1.08.

Compound `CCCCNC(=O)c1ccc(C#CC(C)(C)C)c(OC(C)=O)c1` yielded a composite z-score of 0.665.

For `CCCC1(C(=O)OC)C=C2C(=C(C)C(=O)C2C)CN1` (stereo not given), the composite z-score was determined as 0.503.

`O=C(C1N=C(c2ccc(OCCCO)cc2)N(c2ccccc2)O1)N1CCCCC1` (stereo not given) yielded a composite z-score of 1.05.

Compound `CCCCN1CC=CC23O[C@@H]4/C=C\CCC(C)OC(=O)C4[C@H]2C(=O)N(CCCO)[C@@H]3C1=O` (stereo not given in full) gave a composite z-score of -0.885.

`Cc1ccc(S[C@]2(C(=O)NCC(F)(F)F)CC(=O)N(Cc3cc(C(F)(F)F)cc(C(F)(F)F)c3)[C@@H]2c2ccc(CO)cc2)cc1` showed a composite z-score of -0.192.

Compound `COC(=O)[C@@]1(Cc2ccc(F)cc2)[C@H]2c3cc(C(=O)N(C)C)n(CCc4ccc(OC)c(Br)c4)c3C[C@H]2CN1C(=O)c1ccccc1` gave a composite z-score of -0.0313.

The compound `O=C(NCCN1CCOCC1)[C@@H]1c2ccccc2C(=O)N(Cc2ccccc2Cl)[C@H]1c1ccc(CO)cc1` yielded a composite z-score of -0.163.

The compound `CCCCCN1CC=CC23O[C@@H]4/C=C\CCCOC(=O)C4[C@H]2C(=O)N(C(C)CO)[C@@H]3C1=O` (stereo not given in full) had a composite z-score of -0.87.

Consider `COc1ccc(CCNC(=O)[C@@H]2c3ccccc3C(=O)N(C3CCCCC3)[C@H]2c2ccc(CO)cc2)cc1`, for which the composite z-score was found to be 0.441.

The compound `C=CCNC(=O)[C@H]1[C@@H]2C(=O)O[C@@H](c3ccccc3)[C@@H](c3ccccc3)N2[C@@H](c2ccccc2OCCO)[C@]12C(=O)N(C(=O)OCCOC)c1ccc(C#CC3(O)CCCCCC3)cc12` registered a composite z-score of 0.785.

Regarding `C#Cc1cc2ccccc2oc1=O`, the composite z-score is -2.22.

Take `CCCC=C(CCC)[C@@H](NS(=O)(=O)CC12CCC(CC1=O)C2(C)C)c1ccc(C(=O)OC)cc1` (stereo not given in full): the composite z-score came out at 0.107.

Another assay has as its target Fibroblast growth factor 2 (Homo sapiens) (UniProt P09038). The experiment in a line: FGF2 binders on small-molecule microarrays, primary screen, biochemical, small-molecule microarray, 635/667 nm fluorescence (AID 1133). The conditions noted are these: small-molecule microarray binding, FGF2, fluorescence 635/667; higher = more signal.
With `COC(=O)[C@@H]1N=C(c2ccc(OCCCO)cc2)O[C@@H]1C`, the composite z-score was 0.936.

`C=C[C@H]1C(C(=O)OCC)=CC[C@@H](c2ccccc2)N1S(=O)(=O)c1ccc(C)cc1` registered a composite z-score of 0.0703.

`CC(c1ccccc1)C(O)C1C=CC2C(=O)N(C)C(=O)C2N1Nc1ccccc1` (stereo not given): the composite z-score is -0.579.

`NC(=O)NCC#Cc1ccc2c(c1)[C@]1(C(=O)N2)[C@H](c2ccccc2OCCO)N2[C@H](c3ccccc3)[C@H](c3ccccc3)OC(=O)[C@H]2[C@@H]1C(=O)NC[C@H](O)c1ccccc1` registered a composite z-score of -0.751.

Compound `CCCCC[C@H]1OC[C@@]23C=C(Br)[C@@H](CC12)[C@@]1(CO1)C3=O` (stereo not given in full) returned a composite z-score of -0.165.

`CCC#CCN(Cc1ccccc1Br)[C@H](/C=C/C1CC1)[C@@H](O)Cc1ccccc1` showed a composite z-score of -0.984.

Compound `COC(=O)C(CC#Cc1ccc2c(c1)[C@]1(C(=O)N2)[C@H](c2ccc(O)cc2)N2[C@H](c3ccccc3)[C@H](c3ccccc3)OC(=O)[C@H]2[C@@H]1C(=O)NC[C@H](O)c1ccccc1)C(=O)OC` displayed a composite z-score of 0.551.

For `CCCCC(O)C1C=CC2C(=O)N(C)C(=O)C2N1N(c1ccccc1)c1ccccc1` (stereo not given), the composite z-score is -0.604.

For `O=C1[C@H]2C=C(I)[C@H](C[C@@H]2OCCOCCO)[C@@]12CO2`, the composite z-score was 0.952.

Turning to `C=CC[C@]1(C(=O)N2CCCCC2)N=C(c2ccc(OCCCO)cc2)O[C@H]1c1ccccc1CN=[N+]=[N-]`, the composite z-score was 0.524.

In turn, `COC(=O)[C@@]1(Cc2ccc(OC)cc2)[C@H]2c3cc(C(=O)N4CCCC4)n(CCO)c3C[C@H]2CN1C(=O)c1ccccc1` had a composite z-score of -0.2.

`C=CC[C@]1(C(=O)N2CCOCC2)COC(c2ccc(OCCCO)cc2)=N1` displayed a composite z-score of 0.386.

Take `CN(C)C(=O)[C@]1(CCC(=O)OC(C)(C)C)N=C(c2ccc(OCCCO)cc2)O[C@@H]1c1ccccc1CN=[N+]=[N-]`: the composite z-score was -0.0399.

In the case of `CO[C@H]1O[C@H](CO)[C@@H](OC(=O)Nc2ccc3c(c2)OCO3)[C@H](OC(=O)Nc2ccc3c(c2)OCO3)[C@@H]1OC(=O)Nc1ccc2c(c1)OCO2`, the composite z-score is 0.366.

Take `C=C[C@@H](OC)[C@H](OC(=O)Nc1ccc(OC)cc1)c1ccc(O)c(F)c1`: the composite z-score worked out at 0.659.

`COC(=O)c1c(CC[C@@H](CO)NC(=O)N[C@@H](C)Cn2cc(-c3ccccn3)nn2)oc(C(C)=O)c1C(=O)OC`: the composite z-score is 0.707.

Regarding `CCCC[C@@H](O)C1=C(COC)C[C@H]2C(=O)N(Cc3ccccc3)C(=O)[C@H]2[C@H]1CO`, the composite z-score came to 1.33.

Compound `CCCN1C(=O)[C@]2(Cc3ccccc31)N=C(c1ccc(OCCCO)cc1)O[C@@H]2c1ccccc1` had a composite z-score of 0.716.

Turning to `CCOC(=O)C[C@H]1[C@H](OC(=O)c2ccc(C(=O)c3ccccc3)cc2)[C@@H](NC(=O)C2CCCCC2)c2cc(OCCCO)ccc2N1C(=O)c1ccc2ccccc2n1`, the composite z-score stood at 0.979.

`COc1cccc(C)c1NC(=O)O[C@H]1[C@H](OC(=O)Nc2ccc3c(c2)OCO3)[C@@H](OC(=O)Nc2ccc3c(c2)OCO3)[C@@H](OC)O[C@@H]1CO` had a composite z-score of 0.887.

Regarding `CC(C)(C)OC(=O)COc1cccc(C(=O)CCN2CCOCC2)c1`, the composite z-score was -0.284.

With `CC(C)NC(=O)[C@@]1(C)c2ccccc2C(=O)N(Cc2ccc(OC(F)(F)F)cc2)[C@H]1c1ccc(CO)cc1`, the composite z-score is -0.843.

In the case of `COc1cc2c(cc1O)C(c1cccs1)N(Cc1cc3c(cc1Br)OCO3)CC2` (stereo not given), the composite z-score turned out to be 0.75.

As to `CCCCNC(=O)c1ccc(C#CC(C)(C)C)c(OC(C)=O)c1`, the composite z-score worked out at 0.553.

Compound `CCCC1(C(=O)OC)C=C2C(=C(C)C(=O)C2C)CN1` (stereo not given) gave a composite z-score of -0.343.

For the compound `O=C(C1N=C(c2ccc(OCCCO)cc2)N(c2ccccc2)O1)N1CCCCC1` (stereo not given), the composite z-score is 0.423.

For `CCCCN1CC=CC23O[C@@H]4/C=C\CCC(C)OC(=O)C4[C@H]2C(=O)N(CCCO)[C@@H]3C1=O` (stereo not given in full), the composite z-score was -1.24.

As to `Cc1ccc(S[C@]2(C(=O)NCC(F)(F)F)CC(=O)N(Cc3cc(C(F)(F)F)cc(C(F)(F)F)c3)[C@@H]2c2ccc(CO)cc2)cc1`, the composite z-score is -0.897.

Take `COC(=O)[C@@]1(Cc2ccc(F)cc2)[C@H]2c3cc(C(=O)N(C)C)n(CCc4ccc(OC)c(Br)c4)c3C[C@H]2CN1C(=O)c1ccccc1`: the composite z-score is -0.433.

Regarding `O=C(NCCN1CCOCC1)[C@@H]1c2ccccc2C(=O)N(Cc2ccccc2Cl)[C@H]1c1ccc(CO)cc1`, the composite z-score was -0.976.

In turn, `CCCCCN1CC=CC23O[C@@H]4/C=C\CCCOC(=O)C4[C@H]2C(=O)N(C(C)CO)[C@@H]3C1=O` (stereo not given in full) returned a composite z-score of -1.08.

Take `COc1ccc(CCNC(=O)[C@@H]2c3ccccc3C(=O)N(C3CCCCC3)[C@H]2c2ccc(CO)cc2)cc1`: the composite z-score was 1.74.

For `C=CCNC(=O)[C@H]1[C@@H]2C(=O)O[C@@H](c3ccccc3)[C@@H](c3ccccc3)N2[C@@H](c2ccccc2OCCO)[C@]12C(=O)N(C(=O)OCCOC)c1ccc(C#CC3(O)CCCCCC3)cc12`, the composite z-score came out at 0.226.

`C#Cc1cc2ccccc2oc1=O` showed a composite z-score of -1.39.

As for `CCCC=C(CCC)[C@@H](NS(=O)(=O)CC12CCC(CC1=O)C2(C)C)c1ccc(C(=O)OC)cc1` (stereo not given in full), the composite z-score is -0.056.
